The panel holds about 83,000 compounds, 20% with a hit somewhere; the sample as a whole holds those more often.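 Plates (96-well) were seeded with cells, treated with compound at one concentration, and incubated for 48 hours before percent growth was determined.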 Calls of active or inactive are those of the source. The calls were made as follows: active = growth percent below 10; inactive = the rest.
Experiments:
Assay in all cases: NCI-60 one-dose screen, 48 h (100 = growth as untreated, 0 = no growth, -100 = all killed)
Conditions in all cases: 10 µM unless noted
NCI-H23 lung = test system: NCI-H23 lung
NCI-H226 lung = test system: NCI-H226 lung
NCI-H322M lung = test system: NCI-H322M lung
HOP-62 NSCLC = test system: HOP-62 NSCLC
NCI-H460 lung = test system: NCI-H460 lung
HOP-92 NSCLC = test system: HOP-92 NSCLC
NCI-H522 lung = test system: NCI-H522 lung
A549/ATCC NSCLC = test system: A549/ATCC NSCLC
786-0 renal = test system: 786-0 renal
COLO 205 colon = test system: COLO 205 colon

Measured: growth

Cc1ccc(C(=O)NCCCOc2ccc(N3C(N)=NC(N)=NC3(C)C)cc2Cl)cc1S(=O)(=O)F
inactive: NCI-H23 lung 84.4% | NCI-H226 lung 91.9% | NCI-H322M lung 92.5% | HOP-62 NSCLC 94.7% | NCI-H460 lung 46.2% | HOP-92 NSCLC 69.1% | NCI-H522 lung 78.3% | A549/ATCC NSCLC 77.5% | 786-0 renal 91% | COLO 205 colon 87.7%

CCC[CH2][Sn]([CH2]CCC)([CH2]CCC)[O]c1ccc(Cl)cc1Cl
active: NCI-H23 lung -87.2% | NCI-H226 lung -86.5% | NCI-H322M lung -80.1% | HOP-62 NSCLC -91.7% | NCI-H460 lung -84.8% | HOP-92 NSCLC -84.9% | NCI-H522 lung -90.1% | A549/ATCC NSCLC -82% | 786-0 renal -93.8% | COLO 205 colon -75.2%

CCCC[C@H](NC(=O)[C@H]1CCCN1C)C(=O)N(C)[C@H](C[C@@H](OC(C)=O)c1nc(C(=O)N[C@@H](Cc2ccccc2)C[C@H](C)C(=O)OCC)cs1)C(C)C
inactive: NCI-H23 lung 24.4% | NCI-H226 lung 37.2% | NCI-H322M lung 33.3% | HOP-62 NSCLC 21.8%
active: NCI-H460 lung 7.53% | HOP-92 NSCLC 7.16% | NCI-H522 lung -12.1% | A549/ATCC NSCLC 8.16% | 786-0 renal 3.94% | COLO 205 colon -66.7%

C[C@]12CCc3sc(-c4ccccc4O)nc3C1=CC[C@@H]1[C@@H]2CC[C@]2(C)C(=O)CC[C@@H]12
inactive: NCI-H23 lung 103% | NCI-H226 lung 108% | NCI-H322M lung 101% | HOP-62 NSCLC 98.9% | NCI-H460 lung 108% | HOP-92 NSCLC 115% | NCI-H522 lung 99.3% | A549/ATCC NSCLC 103% | 786-0 renal 102% | COLO 205 colon 108%

Cn1cc(-c2csc(-c3cn(CCCCN4CCCCC4)c4ccc(F)cc34)n2)c2cccnc21
active: 786-0 renal -62%
inactive: NCI-H23 lung 79.8% | NCI-H226 lung 74.6% | NCI-H322M lung 81.5% | HOP-62 NSCLC 88.8% | NCI-H460 lung 89.3% | HOP-92 NSCLC 51.7% | NCI-H522 lung 86.2% | A549/ATCC NSCLC 92.6% | COLO 205 colon 96.7%

CCn1nccc1NC(=O)C(=O)c1cn(Cc2ccc(F)cc2)c2cccc(OC)c12
inactive: NCI-H23 lung 95.8% | NCI-H226 lung 75.1% | NCI-H322M lung 102% | HOP-62 NSCLC 75.9% | NCI-H460 lung 98.2% | HOP-92 NSCLC 46.6% | NCI-H522 lung 57.3% | A549/ATCC NSCLC 92.4% | 786-0 renal 72.7% | COLO 205 colon 106%

COC(=O)[C@@H](C)C[C@H](Cc1ccccc1)NC(=O)c1csc([C@@H](C[C@H](C(C)C)N(C)C(=O)[C@@H](NC(=O)C23CC(NC(C)=O)(C2)C3)C2CC2)OC(C)=O)n1
active: NCI-H522 lung 2.4%
inactive: NCI-H23 lung 60.2% | NCI-H226 lung 107% | NCI-H322M lung 105% | HOP-62 NSCLC 67.9% | NCI-H460 lung 36.6% | HOP-92 NSCLC 38.5% | A549/ATCC NSCLC 93.5% | 786-0 renal 65% | COLO 205 colon 32.5%

Cc1ccc(C(=O)NCCCOc2ccc(N)cc2Cl)cc1S(=O)(=O)F
inactive: NCI-H23 lung 98.9% | NCI-H226 lung 89% | NCI-H322M lung 87.2% | HOP-62 NSCLC 89.1% | NCI-H460 lung 102% | HOP-92 NSCLC 96.6% | NCI-H522 lung 73.5% | A549/ATCC NSCLC 90.1% | 786-0 renal 86% | COLO 205 colon 105%

CC(=O)OC[C@]1(C)C=C2C(=O)[C@](C)(O)C3(CC3)C(C)=C2[C@H]1O
active: NCI-H23 lung -35.5% | NCI-H226 lung -15% | NCI-H322M lung -23.1% | HOP-62 NSCLC -29.4% | NCI-H460 lung -37.4% | HOP-92 NSCLC -25.8% | NCI-H522 lung -52.5% | A549/ATCC NSCLC -21.4% | 786-0 renal -46.2% | COLO 205 colon -33.5%

CC(CO)NC1CCCCC1 (stereo not given)
inactive: NCI-H23 lung 103% | NCI-H226 lung 119% | NCI-H322M lung 102% | HOP-62 NSCLC 102% | NCI-H460 lung 108% | HOP-92 NSCLC 78% | NCI-H522 lung 103% | A549/ATCC NSCLC 102% | 786-0 renal 100% | COLO 205 colon 113%

COc1cc2c(cc1OCCCCCn1c(-c3ccco3)nc3ccccc31)N=C[C@@H]1CCCN1C2=O
inactive: 786-0 renal 11.5%
active: NCI-H23 lung -50% | NCI-H226 lung -14.9% | NCI-H322M lung -13% | HOP-62 NSCLC 6.15% | NCI-H460 lung 4.72% | HOP-92 NSCLC -5.94% | NCI-H522 lung -23.9% | A549/ATCC NSCLC 9.67% | COLO 205 colon 4.57%

O=C([O][Hg][c]1ccccc1)c1ccccc1
active: NCI-H23 lung 1.89% | HOP-62 NSCLC -33.7% | HOP-92 NSCLC -61.3% | NCI-H522 lung -64.1% | 786-0 renal -93.8% | COLO 205 colon -70%
inactive: NCI-H226 lung 96.4% | NCI-H322M lung 67.7% | NCI-H460 lung 11.7% | A549/ATCC NSCLC 76.2%

Cn1cc(C=O)c2nccnc21
inactive: NCI-H23 lung 94.9% | NCI-H226 lung 120% | NCI-H322M lung 123% | HOP-62 NSCLC 113% | NCI-H460 lung 104% | HOP-92 NSCLC 82% | NCI-H522 lung 78.2% | A549/ATCC NSCLC 96.8% | 786-0 renal 119% | COLO 205 colon 109%

COC(=O)[C@@H](C)C[C@H](Cc1ccccc1)NC(=O)c1csc([C@@H](C[C@H](C(C)C)N(C)C(=O)[C@H](C)NC(=O)[C@H]2CCCN2C)OC(C)=O)n1
active: NCI-H522 lung -10.7%
inactive: NCI-H23 lung 60.8% | NCI-H226 lung 68.2% | NCI-H322M lung 63.7% | HOP-62 NSCLC 63.6% | NCI-H460 lung 30.9% | HOP-92 NSCLC 37.6% | A549/ATCC NSCLC 83% | 786-0 renal 45% | COLO 205 colon 22.8%

NC(=Nc1ccccc1)N[N+](=O)[O-]
inactive: NCI-H23 lung 93.7% | NCI-H226 lung 90.1% | NCI-H322M lung 109% | HOP-62 NSCLC 104% | NCI-H460 lung 105% | HOP-92 NSCLC 118% | NCI-H522 lung 115% | A549/ATCC NSCLC 107% | 786-0 renal 113% | COLO 205 colon 107%

O=P(Oc1ccc(Cl)cc1)(N1CC1)N1CC1
inactive: NCI-H23 lung 65.4% | NCI-H226 lung 87.8% | NCI-H322M lung 99.6% | HOP-62 NSCLC 81.3% | NCI-H460 lung 39.3% | HOP-92 NSCLC 81.2% | NCI-H522 lung 66.8% | A549/ATCC NSCLC 60.2% | 786-0 renal 84.5% | COLO 205 colon 94.6%

O=C(O)c1c(Cl)n(Cc2ccc(O)cc2)c2ccc(O)cc12
inactive: NCI-H23 lung 113% | NCI-H226 lung 97.2% | NCI-H322M lung 96.3% | HOP-62 NSCLC 93.7% | NCI-H460 lung 106% | HOP-92 NSCLC 65% | NCI-H522 lung 83.4% | A549/ATCC NSCLC 103% | 786-0 renal 108% | COLO 205 colon 110%

NC(=S)c1cn(C2OC(CO)C(O)C2O)c2ncnc(N)c12 (stereo not given)
active: NCI-H23 lung -38.8% | NCI-H226 lung -12.7% | NCI-H322M lung -17% | HOP-62 NSCLC -30% | NCI-H460 lung 3.97% | HOP-92 NSCLC -4.97% | NCI-H522 lung -38.6% | A549/ATCC NSCLC 4.83% | 786-0 renal -15.9% | COLO 205 colon -47%

COC(C(=O)[C@@H](O)[C@@H](C)O)[C@@H]1Cc2cc3cc(O[C@H]4C[C@@H](O[C@H]5C[C@@H](O)[C@H](O)C(C)O5)[C@H](O)C(C)O4)c(C)c(O)c3c(O)c2C(=O)[C@H]1O[C@H]1C[C@@H](O[C@H]2C[C@@H](O[C@H]3C[C@@H](O)[C@@H](O)C(C)O3)[C@@H](O)C(C)O2)[C@H](O)C(C)O1 (stereo not given in full)
active: NCI-H23 lung -0.735% | NCI-H226 lung -22.2% | HOP-62 NSCLC -4.46% | NCI-H460 lung 7.75% | NCI-H522 lung -23.7% | A549/ATCC NSCLC 2.42% | 786-0 renal -1.51% | COLO 205 colon -43.3%
inactive: NCI-H322M lung 14% | HOP-92 NSCLC 13.3%

CC1=C([Te]c2ccc(O)cc2)C(=O)c2ccccc2C1=O
inactive: NCI-H322M lung 22.3%
active: NCI-H23 lung -19.6% | NCI-H226 lung -35.4% | HOP-62 NSCLC -25.2% | NCI-H460 lung -27.6% | HOP-92 NSCLC -56.5% | NCI-H522 lung 0.775% | A549/ATCC NSCLC 6.97% | 786-0 renal -1.41% | COLO 205 colon -88.5%

CC[C@@H]1[C@@H](C)O[C@@](O)([C@@H](C)[C@H](O)[C@H](C)[C@H]2OC(=O)/C=C/C=C/[C@H](C)[C@@H]([C@@H](C)[C@@H](O)[C@H](C)[C@@]3(O)C[C@@H](O[C@H]4C[C@@H](O)[C@H](O)C(C)O4)[C@H](CC)[C@@H](C)O3)OC(=O)/C=C/C=C/[C@@H]2C)C[C@H]1O[C@@H]1C[C@@H](O)[C@H](O)C(C)O1 (stereo not given in full)
active: NCI-H23 lung -73.9% | NCI-H226 lung -57.5% | NCI-H322M lung -96.6% | HOP-62 NSCLC -80.6% | NCI-H460 lung -72.6% | HOP-92 NSCLC -89.9% | NCI-H522 lung -81.8% | A549/ATCC NSCLC -89.7% | 786-0 renal -86.1% | COLO 205 colon -78.4%

CCC(=O)Nc1ccc(Cl)c(Cl)c1
inactive: NCI-H23 lung 96.5% | NCI-H226 lung 102% | NCI-H322M lung 93.5% | HOP-62 NSCLC 93.7% | NCI-H460 lung 111% | HOP-92 NSCLC 76.8% | NCI-H522 lung 84.7% | A549/ATCC NSCLC 92.5% | 786-0 renal 91.1% | COLO 205 colon 107%

O=C1CNC(c2ccccc2)c2cc(Cl)ccc2N1 (stereo not given)
inactive: NCI-H23 lung 93.7% | NCI-H226 lung 89.6% | NCI-H322M lung 95.5% | HOP-62 NSCLC 92% | NCI-H460 lung 110% | HOP-92 NSCLC 107% | NCI-H522 lung 69.3% | A549/ATCC NSCLC 95% | 786-0 renal 109% | COLO 205 colon 116%

N#Cc1c(Br)n(C2OC(CO)C(O)C2O)c2ncnc(N)c12 (stereo not given)
inactive: NCI-H23 lung 74.4% | NCI-H226 lung 135% | NCI-H322M lung 81% | HOP-62 NSCLC 101% | NCI-H460 lung 34% | HOP-92 NSCLC 52.7% | NCI-H522 lung 60.5% | A549/ATCC NSCLC 13.4% | 786-0 renal 89.1% | COLO 205 colon 18.2%

O=NN1CCCc2cccc(O)c21
inactive: NCI-H226 lung 76.5% | NCI-H322M lung 41.8% | HOP-62 NSCLC 31.9% | HOP-92 NSCLC 71.6% | A549/ATCC NSCLC 37.6% | 786-0 renal 27.2% | COLO 205 colon 94%
active: NCI-H23 lung -6.22% | NCI-H460 lung 4.79% | NCI-H522 lung -21.7%

Source: PubChem BioAssay (NCI)
